# Results taken from PubChem BioAssay (EPA / NIEHS).
# Records with an inconclusive call do not appear. The source made the active and inactive calls. How the source made its calls: active means hit-call score of the fitted dose curve at least 0.9, where 1 is the maximum; inconclusive means response in the unintended direction; inactive means score below 0.9.
# Assays:
# [1] = target: human Protein Tyrosine Phosphatase Receptor Type F (PTPRF), PTPRF (gene 5792) (UniProt P10586); assay: NVS_ENZ_hPTPRF: NovaScreen (NVS) Enzymatic Assay for human Protein Tyrosine Phosphatase Receptor Type F (PTPRF) (AID 2283213)
# Outline: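 Cell-free fluorescence enzyme assay with recombinant protein and substrate; product separated by electrophoretic mobility shift. Read 1 h after dosing, single 25 uM duplicate screen, then concentration-response up to 50 uM; loss of signal vs DMSO.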
# [2] = target: human SRC Proto-Oncogene, Non-receptor Tyrosine Kinase (SRC), SRC (gene 6714) (UniProt P12931); assay: NVS_ENZ_hSRC: NovaScreen (NVS) Enzymatic Assay for human SRC Proto-Oncogene, Non-receptor Tyrosine Kinase (SRC) (AID 2283223)
# Outline: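 Cell-free kinase activity assay with fluorescent substrate, product separated by electrophoretic mobility shift, read 1 h after dosing. Duplicate single point at 25 uM, then concentration-response up to 50 uM; loss of signal versus DMSO.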
# [3] = target: human Rho Associated Coiled-coil Containing Protein Kinase 1 (ROCK1), ROCK1 (gene 6093) (UniProt Q13464); assay: NVS_ENZ_hROCK1: NovaScreen (NVS) Enzymatic Assay for human Rho Associated Coiled-coil Containing Protein Kinase 1 (ROCK1) (AID 2283214)
# Outline: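 Cell-free recombinant human ROCK1 activity assay; fluorescent substrate and product separated by electrophoretic mobility shift, read 1 h after dosing. Screened in duplicate at 25 uM; loss of signal versus DMSO baseline scored as inhibition.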
# [4] = target: human Sirtuin 2 (SIRT2), SIRT2 (gene 22933) (UniProt Q8IXJ6); assay: NVS_ENZ_hSIRT2: NovaScreen (NVS) Enzymatic Assay for human Sirtuin 2 (SIRT2) (AID 2283217)
# Outline: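 Cell-free recombinant human SIRT2, fluorescent substrate with product separated by electrophoretic mobility shift, 1 hr. Screened in duplicate at 25 uM; hits rerun singly in concentration-response up to 50 uM, relative to DMSO.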
# [5] = tested on: bovine Angiotensin II Receptor Type 2 (AT2), gene 407157; assay: NVS_GPCR_bAT2: NovaScreen (NVS) G Protein-Coupled Receptor Assay for bovine Angiotensin II Receptor Type 2 (AT2) (AID 2283240)
# Outline: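 Radioligand displacement on bovine cerebellar membranes, 1 hour incubation, filter-based scintillation counting; loss of signal vs DMSO. Duplicate single-point screen at 25 uM, then concentration-response to 50 uM maximum.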
# [6] = target: human Tropomyosin Receptor Kinase A (TRKA), NTRK1 (gene 4914) (UniProt P04629); assay: NVS_ENZ_hTrkA: NovaScreen (NVS) Enzymatic Assay for human Tropomyosin Receptor Kinase A (TRKA) (AID 2283224)
# Outline: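 Recombinant human TrkA activity read after 1 h by fluorescence with electrophoretic mobility shift separating substrate and product. Primary screen in duplicate at 25 uM; actives were rerun in concentration-response up to 50 uM. Loss of signal versus DMSO.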
# [7] = target: rabbit Imidazoline 2 Central (I2C), CKB (gene 100009085) (UniProt P00567); assay: NVS_ENZ_rabI2C: NovaScreen (NVS) Enzymatic Assay for rabbit Imidazoline 2 Central (I2C) (AID 2283228)
# Description: NVS_ENZ_rabI2C is a biochemical, single-readout assay that uses extracted gene-proteins from Rabbit brain membranes in a tissue-based cell-free assay. Measurements were taken 1.5 hours after chemical dosing in a 48-well plate.NVS_ENZ_rabI2C is one of one assay component(s) measured or calculated from the NVS_ENZ_rabI2C assay. It is designed to make measurements of enzyme activity, a form of enzyme reporter, as detected with scintillation counting signals by Filter-based radiodetection technology.Data from the assay component NVS_ENZ_rabI2C was analyzed into 1 assay endpoint. This assay endpoint, NVS_ENZ_rabI2C, was analyzed in the positive analysis fitting direction relative to DMSO as the negative control and baseline of activity. Using a type of enzyme reporter, loss-of-signal activity can be used to understand changes in the enzymatic activity as they relate to the gene CKB. Furthermore, this assay endpoint can be referred to as a primary readout, because this assay has produced multiple assay endpoints where this one serves a enzymatic activity function. To generalize the intended target to other relatable targets, this assay endpoint is annotated to the oxidoreductase intended target family, where the subfamily is imidazoline receptor. […]
# [8] = tested on: rat Monoamine Oxidase, MAO-A, Peripheral (MAOAP), gene 29253; assay: NVS_ENZ_rMAOAP: NovaScreen (NVS) Enzymatic Assay for rat Monoamine Oxidase, MAO-A, Peripheral (MAOAP) (AID 2283237)
# Outline: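 Rat liver mitochondrial membranes served as the MAO-A source, with enzyme activity measured by radiometric scintillation counting 1.17 hours after dosing. Loss of signal was fitted against DMSO; primary screen used 25 uM in duplicate, follow-up used concentration series.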
# [9] = target: rat Monoamine Oxidase, MAO-B, Central (MAOBC), Maob (gene 25750) (UniProt P19643); assay: NVS_ENZ_rMAOBC: NovaScreen (NVS) Enzymatic Assay for rat Monoamine Oxidase, MAO-B, Central (MAOBC) (AID 2283238)
# Description: NVS_ENZ_rMAOBC is a biochemical, single-readout assay that uses extracted gene-proteins from Rat brain in a tissue-based cell-free assay. Measurements were taken 1.17 hours after chemical dosing in a 96-well plate.NVS_ENZ_rMAOBC is one of one assay component(s) measured or calculated from the NVS_ENZ_rMAOBC assay. It is designed to make measurements of enzyme activity, a form of enzyme reporter, as detected with scintillation counting signals by Lysate-based radiodetection technology.Data from the assay component NVS_ENZ_rMAOBC was analyzed into 1 assay endpoint. This assay endpoint, NVS_ENZ_rMAOBC, was analyzed in the positive analysis fitting direction relative to DMSO as the negative control and baseline of activity. Using a type of enzyme reporter, loss-of-signal activity can be used to understand changes in the enzymatic activity as they relate to the gene Maob. Furthermore, this assay endpoint can be referred to as a primary readout, because this assay has produced multiple assay endpoints where this one serves a enzymatic activity function. To generalize the intended target to other relatable targets, this assay endpoint is annotated to the oxidoreductase intended target family, where the subfamily is monoamine oxidase. […]
# [10] = target: rat Monoamine Oxidase, MAO-B, Peripheral (MAOBP), Maob (gene 25750) (UniProt P19643); assay: NVS_ENZ_rMAOBP: NovaScreen (NVS) Enzymatic Assay for rat Monoamine Oxidase, MAO-B, Peripheral (MAOBP) (AID 2283242)
# Sequence of human Rho Associated Coiled-coil Containing Protein Kinase 1 (ROCK1), ROCK1 (gene 6093) (Q13464 whole entry, looked up): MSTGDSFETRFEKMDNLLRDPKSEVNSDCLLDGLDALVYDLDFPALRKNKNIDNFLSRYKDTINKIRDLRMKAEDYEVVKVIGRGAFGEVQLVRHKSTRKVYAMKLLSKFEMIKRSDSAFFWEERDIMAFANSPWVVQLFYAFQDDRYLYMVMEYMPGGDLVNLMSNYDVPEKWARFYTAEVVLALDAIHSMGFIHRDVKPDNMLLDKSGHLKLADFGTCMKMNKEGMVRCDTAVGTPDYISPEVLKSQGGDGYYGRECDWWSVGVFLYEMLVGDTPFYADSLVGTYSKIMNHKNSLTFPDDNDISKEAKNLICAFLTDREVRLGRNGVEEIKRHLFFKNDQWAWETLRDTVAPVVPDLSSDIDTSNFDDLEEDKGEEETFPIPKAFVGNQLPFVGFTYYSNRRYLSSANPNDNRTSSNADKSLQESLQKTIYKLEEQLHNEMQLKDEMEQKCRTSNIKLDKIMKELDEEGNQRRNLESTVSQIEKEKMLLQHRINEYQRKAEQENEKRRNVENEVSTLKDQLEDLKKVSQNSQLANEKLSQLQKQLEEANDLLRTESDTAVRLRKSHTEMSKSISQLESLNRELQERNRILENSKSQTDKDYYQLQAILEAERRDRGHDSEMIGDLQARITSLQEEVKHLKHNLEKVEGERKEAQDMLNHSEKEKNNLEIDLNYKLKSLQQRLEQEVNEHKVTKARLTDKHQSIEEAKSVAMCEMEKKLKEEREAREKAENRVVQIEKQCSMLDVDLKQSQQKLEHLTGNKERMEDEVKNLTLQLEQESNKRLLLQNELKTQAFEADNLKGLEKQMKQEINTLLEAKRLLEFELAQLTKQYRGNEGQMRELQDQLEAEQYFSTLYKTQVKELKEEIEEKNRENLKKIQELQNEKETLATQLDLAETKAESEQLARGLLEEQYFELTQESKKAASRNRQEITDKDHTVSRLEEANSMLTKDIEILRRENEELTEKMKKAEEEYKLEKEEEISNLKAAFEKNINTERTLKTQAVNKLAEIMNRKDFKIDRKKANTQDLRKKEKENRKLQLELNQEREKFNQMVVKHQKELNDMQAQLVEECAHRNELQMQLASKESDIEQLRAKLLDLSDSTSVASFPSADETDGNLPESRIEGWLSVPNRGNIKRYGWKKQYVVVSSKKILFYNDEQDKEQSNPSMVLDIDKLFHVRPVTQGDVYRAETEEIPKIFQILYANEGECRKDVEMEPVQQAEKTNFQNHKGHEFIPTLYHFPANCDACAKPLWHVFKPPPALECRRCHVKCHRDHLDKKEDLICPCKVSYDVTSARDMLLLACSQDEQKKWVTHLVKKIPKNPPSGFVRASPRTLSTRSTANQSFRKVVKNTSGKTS
# Sequence of human SRC Proto-Oncogene, Non-receptor Tyrosine Kinase (SRC), SRC (gene 6714) (P12931 whole entry, looked up): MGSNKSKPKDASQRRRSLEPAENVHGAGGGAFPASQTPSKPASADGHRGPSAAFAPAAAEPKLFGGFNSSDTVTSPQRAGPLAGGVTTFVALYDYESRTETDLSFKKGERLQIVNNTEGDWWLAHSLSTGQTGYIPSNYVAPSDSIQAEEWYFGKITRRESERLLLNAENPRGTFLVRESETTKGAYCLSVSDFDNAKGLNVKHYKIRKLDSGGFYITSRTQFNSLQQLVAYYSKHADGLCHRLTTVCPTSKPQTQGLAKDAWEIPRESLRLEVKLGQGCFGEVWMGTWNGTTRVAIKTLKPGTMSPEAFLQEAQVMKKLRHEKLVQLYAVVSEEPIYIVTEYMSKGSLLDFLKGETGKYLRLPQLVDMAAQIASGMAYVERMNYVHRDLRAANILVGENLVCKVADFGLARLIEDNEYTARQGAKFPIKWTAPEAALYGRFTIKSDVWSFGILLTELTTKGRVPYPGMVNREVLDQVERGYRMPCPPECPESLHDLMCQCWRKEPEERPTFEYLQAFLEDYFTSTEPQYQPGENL
# Sequence of human Protein Tyrosine Phosphatase Receptor Type F (PTPRF), PTPRF (gene 5792) (P10586 whole entry, looked up): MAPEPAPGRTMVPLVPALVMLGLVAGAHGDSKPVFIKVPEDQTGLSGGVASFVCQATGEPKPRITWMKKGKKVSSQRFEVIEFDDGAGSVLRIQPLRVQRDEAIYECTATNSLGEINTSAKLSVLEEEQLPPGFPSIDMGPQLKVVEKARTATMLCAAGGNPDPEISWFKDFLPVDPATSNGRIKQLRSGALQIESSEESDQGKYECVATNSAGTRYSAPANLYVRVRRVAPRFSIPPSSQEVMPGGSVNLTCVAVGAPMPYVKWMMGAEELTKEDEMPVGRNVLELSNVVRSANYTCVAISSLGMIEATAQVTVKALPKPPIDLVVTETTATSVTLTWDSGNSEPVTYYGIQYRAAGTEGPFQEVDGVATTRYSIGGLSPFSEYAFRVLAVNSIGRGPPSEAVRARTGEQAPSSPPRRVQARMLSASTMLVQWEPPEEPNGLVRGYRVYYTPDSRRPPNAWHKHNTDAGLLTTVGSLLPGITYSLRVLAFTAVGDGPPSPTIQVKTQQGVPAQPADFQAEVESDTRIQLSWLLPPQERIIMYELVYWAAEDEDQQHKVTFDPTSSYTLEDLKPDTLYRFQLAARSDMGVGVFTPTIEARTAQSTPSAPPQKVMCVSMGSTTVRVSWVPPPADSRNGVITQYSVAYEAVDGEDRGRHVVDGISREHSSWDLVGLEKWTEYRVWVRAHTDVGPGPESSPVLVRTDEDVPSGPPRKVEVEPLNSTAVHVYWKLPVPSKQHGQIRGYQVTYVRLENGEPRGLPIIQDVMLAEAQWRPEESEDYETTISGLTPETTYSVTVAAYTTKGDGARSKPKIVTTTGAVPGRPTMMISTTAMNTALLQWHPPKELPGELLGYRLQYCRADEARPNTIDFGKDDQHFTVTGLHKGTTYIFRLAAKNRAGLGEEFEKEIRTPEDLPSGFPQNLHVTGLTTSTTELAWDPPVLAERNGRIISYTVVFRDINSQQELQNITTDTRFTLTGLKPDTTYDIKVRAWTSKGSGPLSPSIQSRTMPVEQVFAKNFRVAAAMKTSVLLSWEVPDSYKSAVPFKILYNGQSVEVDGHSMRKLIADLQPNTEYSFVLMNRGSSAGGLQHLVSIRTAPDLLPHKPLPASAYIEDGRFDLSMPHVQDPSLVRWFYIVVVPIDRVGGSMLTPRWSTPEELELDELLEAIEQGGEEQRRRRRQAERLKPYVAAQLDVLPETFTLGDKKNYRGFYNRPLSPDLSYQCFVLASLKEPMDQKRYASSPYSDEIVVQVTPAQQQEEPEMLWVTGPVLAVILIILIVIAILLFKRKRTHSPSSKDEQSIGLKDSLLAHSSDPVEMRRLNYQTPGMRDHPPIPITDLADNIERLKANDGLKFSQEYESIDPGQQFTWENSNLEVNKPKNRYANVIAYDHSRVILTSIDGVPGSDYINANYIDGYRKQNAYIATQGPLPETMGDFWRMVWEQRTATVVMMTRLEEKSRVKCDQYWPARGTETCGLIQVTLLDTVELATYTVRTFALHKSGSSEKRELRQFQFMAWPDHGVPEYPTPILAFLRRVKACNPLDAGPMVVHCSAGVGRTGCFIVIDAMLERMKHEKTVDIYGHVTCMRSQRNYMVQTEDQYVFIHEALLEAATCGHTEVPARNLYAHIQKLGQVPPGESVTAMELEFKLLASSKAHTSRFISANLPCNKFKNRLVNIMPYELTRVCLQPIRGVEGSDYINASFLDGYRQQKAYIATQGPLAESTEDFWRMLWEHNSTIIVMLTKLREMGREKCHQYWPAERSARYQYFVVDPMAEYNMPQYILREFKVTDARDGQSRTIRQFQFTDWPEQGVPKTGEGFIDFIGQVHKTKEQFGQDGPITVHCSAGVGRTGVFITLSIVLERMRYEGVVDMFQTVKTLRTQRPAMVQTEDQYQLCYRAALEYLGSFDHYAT
# Sequence of rabbit Imidazoline 2 Central (I2C), CKB (gene 100009085) (P00567 whole entry, looked up): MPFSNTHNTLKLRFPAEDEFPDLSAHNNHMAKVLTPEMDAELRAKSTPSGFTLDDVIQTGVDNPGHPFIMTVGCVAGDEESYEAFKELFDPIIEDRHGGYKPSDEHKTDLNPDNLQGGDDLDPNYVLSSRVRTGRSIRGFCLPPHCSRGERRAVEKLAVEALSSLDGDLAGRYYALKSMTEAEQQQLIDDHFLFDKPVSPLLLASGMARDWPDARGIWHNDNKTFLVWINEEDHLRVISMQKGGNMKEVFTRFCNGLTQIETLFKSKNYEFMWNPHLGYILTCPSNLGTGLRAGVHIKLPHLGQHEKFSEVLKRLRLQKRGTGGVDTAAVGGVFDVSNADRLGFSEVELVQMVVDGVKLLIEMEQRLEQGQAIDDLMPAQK
# Sequence of human Tropomyosin Receptor Kinase A (TRKA), NTRK1 (gene 4914) (P04629 whole entry, looked up): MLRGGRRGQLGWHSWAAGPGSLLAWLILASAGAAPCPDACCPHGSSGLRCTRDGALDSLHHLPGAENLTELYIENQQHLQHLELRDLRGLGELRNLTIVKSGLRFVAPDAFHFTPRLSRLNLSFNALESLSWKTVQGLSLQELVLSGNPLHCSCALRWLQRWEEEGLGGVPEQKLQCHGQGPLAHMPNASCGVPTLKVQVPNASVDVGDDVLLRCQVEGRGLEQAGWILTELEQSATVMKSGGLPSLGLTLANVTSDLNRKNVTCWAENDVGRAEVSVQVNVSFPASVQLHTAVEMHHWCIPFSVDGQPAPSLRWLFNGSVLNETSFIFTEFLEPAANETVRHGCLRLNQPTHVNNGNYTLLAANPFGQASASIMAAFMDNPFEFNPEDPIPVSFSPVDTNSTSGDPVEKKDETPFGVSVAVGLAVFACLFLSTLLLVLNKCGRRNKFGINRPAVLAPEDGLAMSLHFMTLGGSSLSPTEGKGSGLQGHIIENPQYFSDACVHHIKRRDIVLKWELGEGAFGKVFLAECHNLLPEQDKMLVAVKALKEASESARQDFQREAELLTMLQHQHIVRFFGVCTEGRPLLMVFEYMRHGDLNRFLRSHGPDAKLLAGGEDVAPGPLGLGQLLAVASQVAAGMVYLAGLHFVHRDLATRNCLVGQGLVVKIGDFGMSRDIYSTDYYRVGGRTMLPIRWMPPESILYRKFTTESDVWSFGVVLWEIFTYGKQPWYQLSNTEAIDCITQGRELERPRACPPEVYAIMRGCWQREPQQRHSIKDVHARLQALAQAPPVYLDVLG
smiles,measurement,setting,value
CC(C)O.CC(C)O.OCCN(CCO)CCO.OCCN(CCO)CCO.[Ti],AC50,[1],3.38 µM (active)
same,AC50,[2],0.00229 µM (active)
Clc1cccc(Cl)c1Cl,outcome,[1],inactive
O=C(O)C1(c2ccc3c(c2)OC[C@H](Cc2ccc(-c4ccccc4)cc2)[C@H]3O)CCCC1,outcome,[3],inactive
N#Cc1cccnc1,outcome,[3],inactive
same,outcome,[4],inactive
same,outcome,[2],inactive
same,outcome,[5],inactive
CCCCCCCCCCCCc1cccc(S(=O)(=O)O)c1,AC50,[6],36.3 µM (active)
COc1ccccc1N,outcome,[7],inactive
Oc1cc(Cl)c(Cl)cc1Cl,AC50,[8],19.6 µM (active)
same,AC50,[9],8.69 µM (active)
same,AC50,[10],17.7 µM (active)
